Compounds without any hit were thinned out: in the full panel of roughly 79,000, 15% have a hit. A number with no mark means an inactive call. The source made the active and inactive calls. Rule as the data show it: active = growth inhibition above about 70%; inactive = the rest.

The assay can be described thus: NCI Yeast Anticancer Drug Screen. Data for the mlh1 rad18 strain (AID 175). Conditions: S. cerevisiae mlh1 rad18 strain growth inhibition, stronger effect = higher value; at 50.0 µM unless noted. The procedure: Growth inhibition of yeast strains with defined genetic alterations is measured as a screen for potential anti-cancer activity. Selected strains with alterations in DNA damage repair or cell cycle control were exposed to compounds and growth inhibition was measured relative to vehicle treated controls. The strain used in this assay is mlh1 rad18
As for `CC1(C)C2CC(O)C1CCC2=O` (stereo not given), the growth inhibition was -35.5%.

Regarding `CC1CCC(c2cc(-c3ccccc3)n(-c3ccccc3)n2)CC1` (stereo not given), the growth inhibition was -6.15%.

In the case of `O=C(CC(CC(=O)C(c1ccccc1)c1ccccc1)c1ccccc1)C(c1ccccc1)c1ccccc1`, the growth inhibition was 29.6%. The same measure for `CC(=O)NC(CCCCNC(=O)N(CCCl)N=O)C(=O)NCc1ccccc1` (stereo not given): -1.85%; for `CC(CCC#CC(=O)O)OC1CCCCO1` (stereo not given): -14.2%. Take `O=C(O)CSCC(=O)Nc1ccccc1Cl`: the growth inhibition was -0.35%.

With `CC(=O)c1sc2[n+](c1C)C(=O)/C(=C\c1ccccc1Cl)S2`, the growth inhibition is -3%.

As to `CCCCCCCCC(=O)Nc1cccc(O)c1`, the growth inhibition is -13.8%.

For `O=C(Cc1ccccc1)c1ccccc1C(=O)NCc1ccncc1`, the growth inhibition was -0.6%. The value for `CC(C)=Nn1cnc2c1NC(C)(C)N=C2C(N)=O` was -15.6%; that for `CCCCC(OC(=O)c1ccccc1)c1cc(OC(=O)c2ccccc2)c2c(c1OC(=O)c1ccccc1)CC(C)=C(C)C2` (stereo not given) was 56.2%. Consider `CC(C)C(=O)NCC[C@@H](CNC(=O)OC(C)(C)C)NC(=O)OC(C)(C)C`, for which the growth inhibition was 34.5%. The same measure for `CCOC(=O)c1c2ccc(/C=C/C(=O)OC)ccc-2c(C(=O)OCC)c1N`: -4.35%; for `O=C(Cc1csc2ccccc12)NCC1CC1`: -3.55%; for `Cc1ccc2nc(C=Nc3ccccc3Cl)cc(C)c2c1`: 3.2%.

Take `O=C(O)CCCCCCC(=O)O`: the growth inhibition was -2.3%.

With `O/N=C(Sc1ccccn1)/C(=N/O)Sc1ccccn1`, the growth inhibition was 4.9%. The value for `O=[N+]([O-])c1ccc[nH]1` was 2%; that for `CCOC(=O)C(=CNC(=S)N=Nc1c(O)[nH]c2ccccc12)C(=O)OCC` was -25.8%; that for `O/N=C/c1ccco1` was 16.1%. The value for `CCC(C)(O)c1cn(-c2ccc(Cl)cc2)nn1` (stereo not given) was 0.25%; that for `CC1(C)Oc2nc[nH]c(=O)c2C1c1ccccc1` (stereo not given) was 5.35%; that for `Nc1ncnc2c1ncn2C1OC(CO)C(NC(=O)C(N)Cc2ccccc2)C1O` (stereo not given) was -9.5%.

Turning to `O=C(O)c1nc(-c2ccccc2)ncc1-c1nnnn1-c1ccccc1`, the growth inhibition is -7.1%. The same measure for `Cc1c(OCCCOc2ccc3c(=O)cc(-c4ccccc4)oc3c2C)ccc2c(=O)cc(-c3ccccc3)oc12`: -31.8%; for `OC1(c2cccnc2)c2ccccc2Oc2ccccc21`: -8.2%. Turning to `O=C(C/C(CCC(=O)N(Cc1ccccc1)Cc1ccccc1)=N/Nc1ccc([N+](=O)[O-])cc1[N+](=O)[O-])c1ccccc1`, the growth inhibition was 61.8%. The same measure for `Cc1cn(C2CC(ON)C(CO)O2)c(=O)[nH]c1=O` (stereo not given): -48%.

On to `CC(=O)[C@@]1(O)CC[C@H]2[C@@H]3CC[C@@H]4C[C@H](O)CC[C@]4(C)[C@H]3[C@H](O)C[C@@]21C`, for which the growth inhibition was -7.85%.

With `C=C1CC(c2ccccc2)(c2cccs2)OC1=O` (stereo not given), the growth inhibition was 90.7% (active).

Take `CNC(=O)NC(c1ccc(F)cc1)c1cc2c(cc1O)OCO2` (stereo not given): the growth inhibition was 12.4%. The same measure for `N#CCN(CC#N)C1CC=CCC1N(CC#N)CC#N` (stereo not given): -38.1%; for `C/C(=N/NC(N)=O)C1CCc2ccccc2C1` (stereo not given): 22.9%; for `[O-][N+](=Nc1ccc2c(c1)Cc1ccccc1-2)c1ccc2c(c1)Cc1ccccc1-2`: -7%. The value for `COc1ccc2c3c(ccc2c1)[C@@H]1C/C(=C(\OC(C)=O)C(F)(F)F)C(=O)[C@@]1(C)CC3` was 20.3%; that for `N=C(N)SCc1ccc(Oc2ccc(CSC(=N)N)cc2)cc1` was 15.3%; that for `O=C(NNC(=O)c1ccc2ccccc2c1)c1ccc(Cl)cc1` was -9.75%. The same measure for `CCN(CC)C(=O)c1c(N2CCOCC2)cc(N(CC)CC)oc1=O`: -40.6%. `CC1(C)OC2OC3C(O)C(=O)OC3C2O1` (stereo not given): the growth inhibition is -7.1%. The same measure for `Cc1ccc(S(=O)(=O)N/N=C(/c2nc3ccc([N+](=O)[O-])cc3[nH]c2=O)C(O)c2ccc(C(O)/C(=N\NS(=O)(=O)c3ccc(C)cc3)c3nc4ccc([N+](=O)[O-])cc4[nH]c3=O)cc2)cc1` (stereo not given): -10.3%.

Source of the values: PubChem BioAssay (NCI).
